{
  "source": "PubChem BioAssay AID492997",
  "about": "(Johns Hopkins Ion Channel Center, 2010)",
  "note": "Hit rate of the full screen: of about 4,900 compounds, about 2,000 (41%) were called active.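 Rule for the calls: active = thallium signal drop beyond 5 SD of the untreated control mean, on both duplicate plates; inactive = the rest.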 The set was probably picked from earlier hits. A selection follows.",
  "data": [
    {"assay": "thallium flux in non-induced HEK293 cells, confirmation, counter-screen for KCNK9 inhibitor project, cell-based, second counter screen, non-induced KCNK9-HEK293 (AID 492997);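 for inhibition: plate controls were buffer only IC0 wells for no effect and SID17386958 at its maximal inhibitory level for full effect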", "settings": "non-induced KCNK9-HEK293, FluxOR thallium flux, at 10 µM; hits give high values", "values": [
      {"molecule": "CCCCCCN=C(CC)c1c(O)n(CCCC)c(=O)[nH]c1=O", "inhibition": "32% (active)"},
      {"molecule": "CC(C)n1c(=O)c(C=Nc2ccc(Br)cc2)c(O)n(Cc2ccco2)c1=O", "inhibition": "inactive"},
      {"molecule": "CC(C)(C)c1ccc(OC(=O)N2CCCCC2)cc1", "inhibition": "inactive"},
      {"molecule": "CC(C)(C)c1ccc(CN2C(=O)CN=C(c3ccccc3)c3ccccc32)cc1", "inhibition": "50% (active)"},
      {"molecule": "CCOC(=O)C1SC2(C(F)(F)C(F)F)CC1(O)c1c(c(OC)c3occc3c1OC)O2", "note": "(stereo unspecified)", "inhibition": "inactive"},
      {"molecule": "CCCCCCCCCCCCn1ccc(=N)cc1", "inhibition": "29.5% (active)"}
    ]}
  ]
}
